# In the library only some 6.7% were active in any assay of this set; here they are far more common.
# PINK1 expr mod: A Quantitative High throughput Screen to Identify Chemical Modulators of PINK1 Expression; PINK1 immunofluorescence, high-content cytometry, 24 h; Potency, µM (highest dose often 76.6 µM), inactives show at the highest dose activation (PINK1 increase), actives largely listed as activators; 410,000 tested, 0.2% active; AID 624263, 2012; active = well fitted activation curve with a large enough effect; inconclusive = small, poorly fitted or top-dose-only effect; cell line not stated here; also: % of control where 0% means no effect; nearly all actives have a fitted effect of over 65% in size
#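 PINK1 protein, normally rapidly degraded, was detected by immunofluorescence after 24 hour compound treatment of a stable cell line. Titration data (5 concentrations) came from laser-scanning cytometry, with CCCP-treated wells as controls.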
# KB-V1 cytotox: qHTS assay for MDR1-selective chemotherapeutics: Primary screen using the drug-selected MDR subline cells KB-V1; KB-V1 MDR cells viability, CellTiter-Glo, 72 h; Potency, µM (top dose mostly 46.1 µM), usual class: cytotoxic; 400,000 tested, 3.4% active; AID 1347076, 2019; also: % is scaled to controls: 0 for no effect and ±100 for the full control effect; nearly all actives have a fitted effect of over 60% in size
#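 KB-V1, DMEM (no phenol red) + 10% FBS; cpd pin-transferred, titration series; 72 h, 37 degrees C; CellTiter-Glo, luminescence. Data normalized, curve-fit.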
# SW480 rerep: A quantitative high throughput screen for small molecules that induce DNA re-replication in SW480 colon adenocarcinoma cells; Potency, µM (titrated, usually from 46.1 µM), without a hit: at the highest dose re-replication activation, most hits filed as activators; 340,000 tested, 1.8% active; SW480 DNA re-replication, Hoechst DNA content imaging, 48 h; also: % of control where 0% means no effect; nearly all actives have a fitted effect of over 55% in size
#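 Readout is total intensity of Hoechst-stained nuclei, excited at 405 nm and collected at 500-530 nm. Compound treatment lasted 48 hr at 37 C in 5% CO2 before staining.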
# MCF10A rereplic: A quantitative high throughput screen for small molecules that induce DNA re-replication in MCF 10a normal breast cells; MCF 10A DNA re-replication, Hoechst nuclear intensity, 48 h; Potency, µM (series often up to 46.1 µM), for inactives: at the top dose activity, positive = re-replication, actives largely listed as activators; 350,000 tested, 2.9% active; also: % of control where 0% means no effect; nearly all actives have a fitted effect of over 50% in size
# KB-3-1 cytotox: qHTS assay for MDR1-selective chemotherapeutics: Primary screen using the parental adenocarcinoma cell KB-3-1; Potency, µM (doses to about 46.1 µM), hits mostly cytotoxic; AID 1347075, 2019; KB-3-1 viability, CellTiter-Glo ATP luminescence, 72 h; 400,000 tested, 1.4% active; also: % is scaled to controls: 0 for no effect and ±100 for the full control effect; nearly all actives have a fitted effect of over 60% in size
#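 Cytotoxicity in the drug-sensitive parental line KB-3-1 was scored as loss of CellTiter-Glo luminescence following 72 h incubation with compound. Values come from curve fitting of normalized concentration-response data.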
# An asterisk follows results filed as active; i = inactive; ? = inconclusive; nt = not tested or not shown; [ ] = remark or other dose. Unless noted, calls follow the shape of the dose curve; as a rule, active = well fitted curve in the direction sought with a large enough effect; inconclusive = small, poorly fitted or top-dose-only effect, or another doubt; inactive = no such curve, though single readings can be large; an effect the other way counts as inactive or inconclusive. Potency is read from the fitted curve at half-maximal effect.
SMILES,PINK1 expr mod,KB-V1 cytotox,SW480 rerep,MCF10A rereplic,KB-3-1 cytotox
CCC1C/C(=C\c2cccnc2)C(=O)/C(=C/c2cccnc2)C1 (centres undefined),-2%,?,nt,?,3.7µM*
CC1CCCN(C(=O)c2cc3ccccc3cc2O)C1 (centres undefined),0%,i,-1%,-29%,i
CCC(CC)C(=O)NCc1ccccc1Cl,0%,i,3%,0%,i
COc1ccc(C(=O)NCCS(=O)(=O)N(C)C2CCCCC2)cc1,-3%,18µM*,-2%,3%,i
COc1cccc(NC(=O)N2CCCC(C(=O)Nc3ccccc3OC)C2)c1 (centres undefined),-4%,21µM*,4%,-1%,i
CN(CC(=O)Nc1ccc(Cl)cc1)c1ccc(S(=O)(=O)N2CCCCC2)cc1[N+](=O)[O-],1%,16µM*,-4%,-5%,?
Cc1cc(OC(=O)c2ccccc2C)c([N+](=O)[O-])c(=O)[nH]1,2%,i,-33%,-1%,i
CCOc1ccc(NC(=O)[C@H]2O[C@@H]3OC(C)(C)O[C@@H]3[C@H]3OC(C)(C)O[C@H]32)cc1,2%,?,nt,nt,?
N#CC(C#N)=C1C=CC=CN1/C(=C\c1ccco1)C(=O)c1ccc(-c2ccccc2)cc1,-2%,i,nt,3.3µM*,i
COc1ccc(-n2c(=O)c(CCC(=O)N3CCN(c4cccc(OC)c4)CC3)nc3ccccc32)cc1,0%,i,nt,nt,i
NC(=O)C1CCN(c2ncc(-c3cccc(N4CCCCC4)c3)s2)CC1,nt,i,nt,nt,i
CCOc1ccc2nc(Cl)c(C3CC(c4ccc(C)cc4)=NN3C(=O)CCC(=O)O)cc2c1 (centres undefined),1%,i,nt,nt,i
O=C(c1cnn2c1NC(=C1CC1)C=C2C(F)F)N1CCc2ccccc21,12%,i,nt,nt,?
CCOc1cc(C(=O)Nc2ccc3c(c2)OCO3)ccc1OC(F)F,nt,21µM*,-11%,-2%,i
Cc1ccc(NC(=O)CS(=O)CC(=O)NCCCc2ccccc2)cc1Cl (centres undefined),nt,i,7.3µM*,?,i
COc1ccc2c(c1)sc(N)[n+]2Cc1cc(C)cc2cccnc12,?,4.6µM*,8.2µM*,4.6µM*,4.6µM*
CCc1ccc(CNC(=O)c2cc3c(s2)-c2ccccc2OC3)cc1,8%,?,nt,nt,15µM*
O=C(Nc1cccc(Cl)c1)C1C2CCC3C(CCC21)C3(Cl)Cl (centres undefined),22µM*,21µM*,7%,-7%,?
CCc1nn(CC(=O)NCCc2ccc(Cl)cc2)c(=O)c2cc3ccccc3n12,2%,i,nt,nt,i
CCc1ccc(CN(C)C(=O)c2cc(COc3cc(C)c(Cl)c(C)c3)on2)nc1,?,i,-4%,23µM*,i
O=Cc1ccccc1OCc1ccc2c(c1)OCO2,10%,i,18µM*,?,?
COc1ccc(C)cc1NC(=O)c1ccc(CN2CCN(c3ccccc3)CC2)cc1,2%,18µM*,25%,?,?
Cc1ccc(NC(=O)C(C)SCC(=O)Nc2ccc(F)cc2)cc1S(=O)(=O)N1CCOCC1 (centres undefined),-2%,i,?,-3%,i
Cc1ccccc1NNC(N)=S,1%,i,-4%,1%,i
Cn1c(=O)c2ccccc2n2c(CCl)nnc12,1%,?,16µM*,?,?
O=C(O)COc1ccc2oc3c(c2c1)CCCC3,1%,i,-25%,2.1µM*,i
CCOC(=O)c1sc2nc3c(cc2c1N)COC(C)(CC)C3 (centres undefined),nt,i,?,18µM*,i
O=C(Nc1cccc(NC(=O)c2ccco2)c1)c1ccc2c(c1)OCCO2,3%,i,-9%,-7%,i
